Source: the supplement of paper PMC10849652
Of roughly 8,800 targets only a part is listed; those with a hit were picked by preference. About 0.5% of all pairs of compound and target were hits. Unmarked numbers belong to inactive results.

Columns and labels:
Experiment in all cases: log2 fold change, soluble protein after heating vs DMSO (PISA); higher = thermal stabilisation; K562 lysate, 10 uM; active = over 0.2 and 3.5 SD of the protein, either way, in both replicates (recomputed)
alvocidib = compound: CN1CC[C@H](c2c(O)cc(O)c3c(=O)cc(-c4ccccc4Cl)oc23)[C@H](O)C1 [alvocidib]
In short: (§1)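 K562 pellets were dounce-homogenised in PBS pH 7.4 containing 1 mM MgCl2, and the crude extract, at 1 mg/mL protein, was exposed to 10 μM compound for 30 min. Aliquots were heated for 3 min across 48°C-58°C, pooled, brought to 0.5% NP-40 at 4°C and spun at 21,000xg for 90 min, with the supernatant taken as soluble protein. TMTpro 16plex LC-MS/MS with equalised channel sums quantified that protein. Values are log-two fold changes in thermal stability relative to solvent controls, taken from duplicates.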

Tubastatin A = compound: CN1CCc2c(c3ccccc3n2Cc2ccc(C(=O)NO)cc2)C1 [Tubastatin A]
In short: as §1

[1] = compound: CNC(=O)C1=CC=CC=C1NC2=NC(=NC=C2Cl)NC3=C(C=C(C=C3)N4CCOCC4)OC
In short: as §1

defactinib = compound: CNC(=O)c1ccc(Nc2ncc(C(F)(F)F)c(NCc3nccnc3N(C)S(C)(=O)=O)n2)cc1 [defactinib]
In short: as §1

[2] = compound: CNc1nc(-c2ccc3c(N)n[nH]c3c2)cc(N2C[C@@H](C(=O)NC3CCCCC3)CC[C@H]2C)n1
In short: as §1

encorafenib = compound: COC(=O)N[C@@H](C)CNc1nccc(-c2cn(C(C)C)nc2-c2cc(Cl)cc(NS(C)(=O)=O)c2F)n1 [encorafenib]
In short: as §1

[3] = compound: COC(=O)[C@H](CCSC)NC(=O)C1=C(C=C(C=C1)NC[C@H](CS)N)C2=CC=CC=C2
In short: as §1

alisertib = compound: COc1cc(Nc2ncc3c(n2)-c2ccc(Cl)cc2C(c2c(F)cccc2OC)=NC3)ccc1C(=O)O [alisertib]
In short: as §1

[4] = compound: COc1cc2nc(-c3cc(F)ccc3O)nc(N[C@@H]3CNC[C@H]3C(C)(C)O)c2cc1OC
In short: as §1

gefitinib = compound: COc1cc2ncnc(Nc3ccc(F)c(Cl)c3)c2cc1OCCCN1CCOCC1 [gefitinib]
In short: as §1

lapatinib = compound: CS(=O)(=O)CCNCc1ccc(-c2ccc3ncnc(Nc4ccc(OCc5cccc(F)c5)c(Cl)c4)c3c2)o1 [lapatinib]
In short: as §1

pictilisib = compound: CS(=O)(=O)N1CCN(Cc2cc3nc(-c4cccc5[nH]ncc45)nc(N4CCOCC4)c3s2)CC1 [pictilisib]
In short: as §1

crizotinib = compound: C[C@@H](Oc1cc(-c2cnn(C3CCNCC3)c2)cnc1N)c1c(Cl)ccc(F)c1Cl [crizotinib]
In short: as §1

[5] = compound: C[C@H](C1=CC=C(C=C1)C(=O)NC2=C3C=CNC3=NC=C2)N
In short: as §1

duvelisib = compound: C[C@H](Nc1ncnc2nc[nH]c12)c1cc2cccc(Cl)c2c(=O)n1-c1ccccc1 [duvelisib]
In short: as §1

gandotinib = compound: Cc1cc(Nc2cc(CN3CCOCC3)c3nc(C)c(Cc4ccc(Cl)cc4F)n3n2)n[nH]1 [gandotinib]
In short: as §1

tozasertib = compound: Cc1cc(Nc2cc(N3CCN(C)CC3)nc(Sc3ccc(NC(=O)C4CC4)cc3)n2)n[nH]1 [tozasertib]
In short: as §1

doramapimod = compound: Cc1ccc(-n2nc(C(C)(C)C)cc2NC(=O)Nc2ccc(OCCN3CCOCC3)c3ccccc23)cc1 [doramapimod]
In short: as §1

bafetinib = compound: Cc1ccc(NC(=O)c2ccc(CN3CC[C@H](N(C)C)C3)c(C(F)(F)F)c2)cc1Nc1nccc(-c2cncnc2)n1 [bafetinib]
In short: as §1

[6] = compound: Cc1cccc(CC(=O)N2CCc3c2ccc(-c2cn(C)c4ncnc(N)c24)c3F)n1
In short: as §1

Chain of UniProt Q9BQE3 (Q9BQE3 whole entry, looked up): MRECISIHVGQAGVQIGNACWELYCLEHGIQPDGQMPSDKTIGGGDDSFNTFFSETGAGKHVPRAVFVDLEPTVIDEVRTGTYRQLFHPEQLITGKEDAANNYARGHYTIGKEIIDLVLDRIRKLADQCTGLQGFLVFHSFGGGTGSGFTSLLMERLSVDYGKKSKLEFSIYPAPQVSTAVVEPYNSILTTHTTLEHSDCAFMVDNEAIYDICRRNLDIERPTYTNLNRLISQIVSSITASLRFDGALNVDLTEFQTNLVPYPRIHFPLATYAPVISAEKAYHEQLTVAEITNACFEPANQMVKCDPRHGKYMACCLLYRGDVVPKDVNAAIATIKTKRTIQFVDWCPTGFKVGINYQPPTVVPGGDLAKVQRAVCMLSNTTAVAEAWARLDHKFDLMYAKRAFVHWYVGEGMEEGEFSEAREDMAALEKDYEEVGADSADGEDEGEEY
Chain of UniProt P17480 (P17480 whole entry, looked up): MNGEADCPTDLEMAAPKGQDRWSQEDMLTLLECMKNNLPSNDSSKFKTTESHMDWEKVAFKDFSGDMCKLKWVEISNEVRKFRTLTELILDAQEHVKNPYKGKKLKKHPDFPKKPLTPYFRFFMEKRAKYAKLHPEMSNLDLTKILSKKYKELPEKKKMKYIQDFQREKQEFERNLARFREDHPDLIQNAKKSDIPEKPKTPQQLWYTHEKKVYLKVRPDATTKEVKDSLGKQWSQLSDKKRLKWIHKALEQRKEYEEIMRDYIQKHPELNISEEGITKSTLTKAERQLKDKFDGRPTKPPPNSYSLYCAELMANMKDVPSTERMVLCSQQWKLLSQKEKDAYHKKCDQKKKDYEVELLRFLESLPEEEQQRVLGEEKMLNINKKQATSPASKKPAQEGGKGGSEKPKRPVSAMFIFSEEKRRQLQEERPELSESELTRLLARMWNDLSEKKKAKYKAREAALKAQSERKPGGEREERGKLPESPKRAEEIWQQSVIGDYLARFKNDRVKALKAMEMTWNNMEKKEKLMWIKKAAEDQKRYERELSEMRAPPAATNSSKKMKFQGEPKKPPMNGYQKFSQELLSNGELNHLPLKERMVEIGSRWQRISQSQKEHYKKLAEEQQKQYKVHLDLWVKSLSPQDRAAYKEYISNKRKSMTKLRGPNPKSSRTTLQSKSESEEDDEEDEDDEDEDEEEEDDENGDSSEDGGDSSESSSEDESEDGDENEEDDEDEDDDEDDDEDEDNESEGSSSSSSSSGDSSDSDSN
Chain of UniProt Q8TBZ6 (Q8TBZ6 whole entry, looked up): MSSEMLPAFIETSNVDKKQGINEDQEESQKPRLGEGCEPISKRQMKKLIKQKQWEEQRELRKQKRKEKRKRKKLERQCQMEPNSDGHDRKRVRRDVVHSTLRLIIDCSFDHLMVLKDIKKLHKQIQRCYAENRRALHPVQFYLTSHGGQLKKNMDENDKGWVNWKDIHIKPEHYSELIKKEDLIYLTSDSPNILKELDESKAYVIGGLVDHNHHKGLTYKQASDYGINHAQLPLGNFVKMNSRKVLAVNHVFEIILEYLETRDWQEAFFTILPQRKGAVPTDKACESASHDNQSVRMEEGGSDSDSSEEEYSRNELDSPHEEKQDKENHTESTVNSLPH
Chain of UniProt Q9BUF5 (Q9BUF5 whole entry, looked up): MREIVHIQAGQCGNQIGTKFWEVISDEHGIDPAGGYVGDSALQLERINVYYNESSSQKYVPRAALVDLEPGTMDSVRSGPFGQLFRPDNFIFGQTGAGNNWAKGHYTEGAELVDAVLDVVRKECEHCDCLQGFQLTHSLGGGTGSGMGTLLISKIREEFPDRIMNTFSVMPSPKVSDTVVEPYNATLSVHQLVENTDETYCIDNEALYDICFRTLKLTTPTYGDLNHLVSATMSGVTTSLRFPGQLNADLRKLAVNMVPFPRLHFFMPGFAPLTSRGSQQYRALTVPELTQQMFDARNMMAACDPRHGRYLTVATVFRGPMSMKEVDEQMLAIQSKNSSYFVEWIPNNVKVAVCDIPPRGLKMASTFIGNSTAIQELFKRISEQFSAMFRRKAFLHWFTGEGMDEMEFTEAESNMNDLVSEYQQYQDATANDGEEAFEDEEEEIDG
Chain of UniProt P68371 (P68371 whole entry, looked up): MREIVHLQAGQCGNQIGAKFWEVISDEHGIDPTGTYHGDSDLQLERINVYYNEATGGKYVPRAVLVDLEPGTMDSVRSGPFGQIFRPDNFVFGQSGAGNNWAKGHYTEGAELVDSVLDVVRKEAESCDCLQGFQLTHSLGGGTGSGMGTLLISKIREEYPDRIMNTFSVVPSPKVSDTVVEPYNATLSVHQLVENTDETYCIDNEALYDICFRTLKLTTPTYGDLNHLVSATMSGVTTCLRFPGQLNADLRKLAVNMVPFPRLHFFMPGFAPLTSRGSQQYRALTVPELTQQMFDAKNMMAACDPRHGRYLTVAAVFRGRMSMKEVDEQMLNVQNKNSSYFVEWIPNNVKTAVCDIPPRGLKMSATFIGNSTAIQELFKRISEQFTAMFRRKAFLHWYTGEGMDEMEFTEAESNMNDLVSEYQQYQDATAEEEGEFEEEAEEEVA
Chain of UniProt Q9BUB7 (Q9BUB7 whole entry, looked up): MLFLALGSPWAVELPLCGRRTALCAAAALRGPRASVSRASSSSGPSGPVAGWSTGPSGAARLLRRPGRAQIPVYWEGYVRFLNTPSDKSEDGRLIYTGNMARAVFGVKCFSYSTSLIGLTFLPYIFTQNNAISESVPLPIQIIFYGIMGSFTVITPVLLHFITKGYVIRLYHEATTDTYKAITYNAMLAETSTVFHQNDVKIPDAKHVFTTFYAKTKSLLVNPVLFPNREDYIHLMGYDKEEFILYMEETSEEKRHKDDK

Row | Target | log2 fold change (alvocidib) | log2 fold change (Tubastatin A) | log2 fold change [1] | log2 fold change (defactinib) | log2 fold change [2] | log2 fold change (encorafenib) | log2 fold change [3] | log2 fold change (alisertib) | log2 fold change [4] | log2 fold change (gefitinib) | log2 fold change (lapatinib) | log2 fold change (pictilisib) | log2 fold change (crizotinib) | log2 fold change [5] | log2 fold change (duvelisib) | log2 fold change (gandotinib) | log2 fold change (tozasertib) | log2 fold change (doramapimod) | log2 fold change (bafetinib) | log2 fold change [6]
1 | TRMT10A (UniProt Q8TBZ6) | 0.003 | -0.008 | 0.095 | -0.01 | 0.09 | -0.031 | -0.012 | 0.015 | -0.021 | -0.004 | 0.042 | 0.083 | 0.031 | -0.041 | 0.001 | 0.02 | -0.047 | 0.001 | 0.012 | 0.059
2 | TUBB6 (UniProt Q9BUF5) | 0.023 | -0.064 | 0.015 | 0.034 | 0.023 | 0.017 | 0.056 | 0.028 | 0.011 | -0.024 | -0.038 | -0.015 | -0.056 | 0.003 | 0.009 | -0.009 | -0.02 | -0.047 | -0.023 | -0.018
3 | TUBA1C (UniProt Q9BQE3) | 0 | -0.001 | 0.011 | 0.009 | 0.06 | -0.002 | 0.023 | -0.012 | 0.001 | -0.042 | 0.004 | -0.057 | -0.045 | -0.013 | -0.019 | 0.062 | -0.008 | -0.026 | 0.005 | 0.021
4 | UBTF (UniProt P17480) | 0.026 | -0.135 | -0.008 | 0.007 | 0.004 | -0.002 | 0.073 | 0.055 | -0.018 | 0.045 | -0.013 | -0.024 | -0.037 | 0.071 | -0.015 | -0.103 | 0.004 | -0.008 | -0.039 | -0.011
5 | TMEM70 (UniProt Q9BUB7) | -0.037 | -0.015 | -0.025 | -0.001 | -0.056 | 0.021 | -0.002 | 0.024 | -0.041 | -0.036 | -0.002 | -0.012 | -0.082 | -0.304 (active) | 0.011 | 0.057 | -0.014 | 0.092 | -0.038 | 0.138
6 | TUBB4B (UniProt P68371) | 0.032 | -0.017 | 0.024 | 0.018 | -0.039 | -0.03 | 0.067 | 0.019 | -0.013 | -0.028 | 0.027 | 0.017 | -0.027 | 0.053 | -0.029 | 0.004 | 0.011 | -0.024 | 0.027 | -0.043
